High-throughput results (PubChem)
GPT2 inhibitor: GPT2 alanine aminotransferase inhibition; Recombinant GPT2, coupled pyruvate oxidase/HRP Amplex Red fluorescence; Q8TD30; 0.25% of 100,000 active; Potency, µM (doses to about 57.7 µM), without a hit: at the top dose activity change, negative = inhibition, hits mostly inhibitors; AID 1671188; also: potency is read from the fitted curve at half-maximal effect; nearly all actives have a fitted effect of over 60% in size
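Fluorescence of coupled pyruvate oxidase/HRP/Amplex Red system (50uM Amplex, 30 min, dark) reports pyruvate formed by GPT2. Enzyme reaction: 10ng/uL GPT2, 2mM L-alanine, 250uM a-KG, 30 min room temperature, pH 7.5; 50uM AOA control.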
IP6K1 inh: IP6K1 kinase inhibition | 0.81% of 140,000 active | IP6K1 kinase, ADP-Glo luminescence, 2 h; hits give low values | Q92551 | AID 1645851 | activity change, % (series mostly up to about 58 µM); in the data active = activity change below about -25%
Target sequence (Q92551 whole entry, looked up): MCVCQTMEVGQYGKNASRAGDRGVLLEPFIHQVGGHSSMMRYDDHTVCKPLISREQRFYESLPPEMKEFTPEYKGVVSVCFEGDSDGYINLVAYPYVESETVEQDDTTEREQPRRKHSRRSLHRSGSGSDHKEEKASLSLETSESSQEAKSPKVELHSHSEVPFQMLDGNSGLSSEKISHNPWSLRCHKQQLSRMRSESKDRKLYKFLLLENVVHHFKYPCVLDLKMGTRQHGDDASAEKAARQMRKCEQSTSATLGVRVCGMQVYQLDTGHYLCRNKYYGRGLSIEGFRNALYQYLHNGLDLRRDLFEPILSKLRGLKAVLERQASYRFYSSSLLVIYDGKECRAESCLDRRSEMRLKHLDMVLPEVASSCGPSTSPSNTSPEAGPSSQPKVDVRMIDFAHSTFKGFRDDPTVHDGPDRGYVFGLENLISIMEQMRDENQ
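ADP-Glo luminescence measures ADP made by human IP6K1 during a 2 h RT reaction with ATP/IP6 (mix at 1.3 mM/130 uM); top library doses 57.5 and 19.1 uM final.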
IP6K1 conf: confirmation of human IP6K1 inhibitors; recombinant IP6K1 kinase, ADP-Glo luminescence, 2 h; 13% of 1,200 active; Potency, µM (highest dose often 49 µM), for inactives: at the highest dose activity change, negative = inhibition, most hits filed as inhibitors; shares compounds with IP6K1 inh; also: potency is read from the fitted curve at half-maximal effect; nearly all actives have a fitted effect of over 65% in size
* = called active by the depositor; i = inactive; ? = inconclusive; . = not tested or not shown; [ ] = dose if it differs, or a comment. The list is not random: actives were taken first. Their share in the collection is about 0.82%. Unless noted, calls follow the shape of the dose curve; as a rule, active = well fitted curve in the direction sought with a large enough effect; inconclusive = small, poorly fitted or top-dose-only effect, or another doubt; inactive = no such curve, though single readings can be large; an effect the other way counts as inactive or inconclusive. % is scaled to controls: 0 for no effect and ±100 for the full control effect.

SMILES | GPT2 inhibitor | IP6K1 inh | IP6K1 conf
CCOC(=O)c1cc2c(=O)n3ccccc3nc2n(Cc2ccco2)c1=NC(=O)c1cc(C)cc(C)c1 | . | -9 | .
O=C1CC(c2cccc(O)c2)c2c(nc(SCc3ccccc3F)[nH]c2=O)N1 (configuration not stated) | . | 6 | .
CNc1nc2c(s1)C(c1ccc(Cl)cc1)CC(=O)N2 (configuration not stated) | ? | -28* | 16µM*
Cc1cc(C)c2[nH]c(C(=O)N3CCN(Cc4ccccc4)C(=O)C3C)c(C)c2c1 (configuration not stated) | -2%[11.5 µM] | 12 | .
COc1ccc(OC(=O)c2nc(SCc3ccc(C)cc3)ncc2Cl)cc1 | . | -28* | -3%
NC(=O)Cc1c[nH]c2ncc(-c3ccc(F)cc3)cc12 | i | -29* | ?
C[C@@H](N)C(=O)N1CCC(n2nccc2NC(=O)Nc2cccc(F)c2)CC1 | -18% | -11 | .
CCN(C(=O)Cn1cccc1-c1nc(-c2ccccc2)no1)c1cccc(C)c1 | 4% | -3 | .
COc1ccc(OC)c(CNC(=O)c2nnn3c2COC(c2ccc(Cl)cc2)C3)c1 (configuration not stated) | i | -11 | .
O=C(Oc1ccccc1F)c1nc(SCc2ccc(F)cc2)ncc1Cl | . | -38* | -1%
CCN(C(=O)C(NS(=O)(=O)c1cccc2nsnc12)c1ccccc1)c1ccccc1 (configuration not stated) | . | -28* | -12%
Cc1ccc(CNC(=O)c2sc3ncnc(N(C)C4CCCCC4)c3c2C)cc1 | . | -6 | .
COC(=O)c1ccc2nc(C[C@@H]3C[C@@H](C(C)C)[C@H](CNC(=O)C4CCCCC4)C=C3C)[nH]c2c1 | -3% | -3 | .
O=C(NCCc1ccc(Cl)cc1)C1CCCN(Cc2cccc(-c3ccsc3)c2)C1 (configuration not stated) | . | -5 | .
CC(=O)N1CC2(Cc3ccccc31)CN([S+](C)(=O)[O-])C2 | -4%[88.5 µM] | -14 | .
Cc1oc2ccc(O)c(CN(C)Cc3ccccc3)c2c1C(=O)Nc1cccc(C(F)(F)F)c1 | . | -14 | .
CC(=O)N1CCN(C(=O)c2ccc(-c3ncc4cnc(-c5cccc(F)c5)cn34)cc2)CC1 | 1% | -12 | .
Cc1ccc(-c2n[nH]c3c2C(c2ccccc2Cl)N(c2ccc(C(=O)O)cc2)C3=O)cc1 (configuration not stated) | . | -29* | -18%
COc1ccc(CNC(=O)CCc2cn(Cc3cc(C)ccc3C)c3ccccc23)cc1OC | . | 32 | .
Cc1ccc(N2CC(NC(=O)c3ccco3)CC2=O)cc1C (configuration not stated) | . | -25* | -10%
COc1cccc(CN(C)S(=O)(=O)c2cccc(C(=O)NCCF)c2)c1 | -2% | 0 | .
O=C1CC(c2ccc(Cl)cc2)c2cc3c(cc2N1)OCCO3 (configuration not stated) | . | -20 | .
O=C(COc1ccccc1Cl)N1CCCC(O)(CN2CCCC2)C1 (configuration not stated) | -3% | 17 | .
C[C@]1(C2CCCC2)Cc2cc(OCC(=O)O)c(Cl)c(Cl)c2C1=O | -13% | -42* | 7.3µM*
COC1CCCN(c2ncc(C(C)(C)C(=O)O)c(N3CCOCC3)n2)C1 (configuration not stated) | 2% | 15 | .
SMILES | GPT2 inhibitor | IP6K1 inh | IP6K1 conf
O=C1CC(c2ccccc2)N(C(=O)c2cccs2)CCCCCCN1 (configuration not stated) | 4% | 4 | .
O=C1Nc2ccccc2OCC12CCN(Cc1ccncc1)CC2 | 3%[88.5 µM] | 22 | .
CC(C)c1ccc(NC(=O)c2ccc(=O)n(Cc3ccccc3)c2)cc1 | . | -28* | -25%
COc1cc(C(=O)N2CC(=O)Nc3ccc(C)cc3C2c2ccc(F)cc2)cc(OC)c1OC (configuration not stated) | . | -22 | .
CCc1ccc(-n2c(=O)c3c4c(sc3n(Cc3ccc(F)cc3)c2=O)CCCC4)cc1 | . | -28* | -2%
COc1ccc2c(c1)C(CN1CCN(c3ccc4oc(C(=O)O)cc4c3Cl)CC1)=CC(C)(C)CO2 | . | -74* | -12%
Cc1ccc(CC(=O)NCc2nc(-c3cccc(C)c3)no2)cc1 | . | -15 | .
COc1ccc(S(=O)(=O)c2cnc(SCC(=O)Nc3cc(F)ccc3C)[nH]c2=O)cc1Cl | . | 8 | .
CNC(=O)c1cc(-c2ccc(CO)cc2)cc2c1OCCN2Cc1cccnc1 | -1%[88.5 µM] | -26* | 22%
CCOc1ccc(CNC(=O)Cn2c(=O)c3cccn3c3cccnc32)cc1 | . | -3 | .
CCNc1nc(Nc2cc(F)c(C(=O)N3CCOCC3)cc2OC)ncc1C(F)(F)F | 2% | -2 | .
CN(C)Cc1nnc(C2CC(NC(=O)c3ccn(C)c(=O)c3)C2)n1C (configuration not stated) | -16% | 6 | .
COc1cccc(CNC(=O)c2cc3c(-c4ccccc4F)nn(C)c3s2)c1 | . | -20 | .
O=C(NC1CCCN(c2ccc3nnc(C4CC4)n3n2)C1)C1CCCC1 (configuration not stated) | . | 15 | .
COc1ccc(S(=O)(=O)N(CC(=O)NC(C)c2ccccc2)c2ccc(C)cc2)cc1OC (configuration not stated) | . | -33* | ?
CCCNC(=O)Cn1c(C)ccc(NS(=O)(=O)c2ccc(C)cc2)c1=O | i | 10 | .
c1cc(OCCN2CCCCC2)cc(-c2n[nH]c3ccc(-c4ncn[nH]4)cc23)c1 | 5% | -47* | ?
Fc1ccc(Nc2nc(-c3cccc(Cl)c3)c3c(n2)-c2ccccc2OC3)c(F)c1 | . | -27* | -7%
CCCOc1ccc(-c2nc3ccc(Br)cc3c(=O)o2)cc1 | . | -16 | .
C=CCN(Cc1nc(-c2ccccc2)no1)Cc1nccn1C | -5%[11.5 µM] | -38* | -12%
O=C(Nc1cnc(N2CCN(c3ccccc3)CC2)c(C(=O)O)c1)c1cccs1 | . | -28* | ?
CC(C)c1ccc(S(=O)(=O)c2cnc(SCC(=O)Nc3ccc4c(c3)OCCO4)[nH]c2=O)cc1 | . | -8 | .
O=C(c1ccc(F)c(F)c1Nc1ccc(I)cc1F)N1CC(O)([C@@H]2CCCCN2)C1 | i | 8 | .
Cc1cc(C)cc(NS(=O)(=O)c2ccc3[nH]cc(C(=O)N(C)Cc4ccccc4)c(=O)c3c2)c1 | . | -26* | -2%
COC1CCOC2(CCN(C(=O)c3cc(-c4ccc(F)cc4)n[nH]3)CC2)C1 (configuration not stated) | 3% | -15 | .
SMILES | GPT2 inhibitor | IP6K1 inh | IP6K1 conf
O=C(COc1ccc(F)cc1)NCc1ccc2c(c1)CCN2C(=O)c1ccc(F)cc1 | . | -14 | .
CCN(c1ccccc1)c1nnc(NC(=O)Nc2cccc(Cl)c2C)s1 | . | -102* | -22%
CN1CCN(c2cccc(Nc3nc4c(-c5ccc(S(C)(=O)=O)cc5)cccn4n3)c2)CC1 | i | -11 | 1%
COc1ccc2c(c1)C(COCc1ccc(C(=O)O)cc1)=CC(C)(C)CO2 | . | -1 | .
CC(C)Cn1c(/C=C/c2ccc(F)cc2)nc2ccccc21 | . | 4 | .
O=C(Nc1ccn[nH]1)c1c(F)cccc1F | 2% | 5 | .
O=C(NCc1cccc(F)c1)C1CCCN1C(=O)c1cccc(-c2ccccn2)c1 (configuration not stated) | i | -9 | .
